# Measured values published in PubChem BioAssay AID624170 (National Center for Advancing Translational Sciences (NCATS), 2012).
# About 850 (0.21%) of roughly 410,000 compounds were called active. Roughly 2% stayed inconclusive and do not appear here. This is one part of a sample in which actives are shown more often than they occur. Calls follow the shape of the dose curve; as a rule, active = well fitted inhibition curve with a large enough effect; inconclusive = small, poorly fitted or top-dose-only effect, or another doubt; inactive = no such curve, though single readings can be large or run the other way.
# Target: Glutaminase kidney isoform, mitochondrial (Homo sapiens) (UniProt O94925)
# Sequence (O94925 whole entry, looked up, canonical isoform): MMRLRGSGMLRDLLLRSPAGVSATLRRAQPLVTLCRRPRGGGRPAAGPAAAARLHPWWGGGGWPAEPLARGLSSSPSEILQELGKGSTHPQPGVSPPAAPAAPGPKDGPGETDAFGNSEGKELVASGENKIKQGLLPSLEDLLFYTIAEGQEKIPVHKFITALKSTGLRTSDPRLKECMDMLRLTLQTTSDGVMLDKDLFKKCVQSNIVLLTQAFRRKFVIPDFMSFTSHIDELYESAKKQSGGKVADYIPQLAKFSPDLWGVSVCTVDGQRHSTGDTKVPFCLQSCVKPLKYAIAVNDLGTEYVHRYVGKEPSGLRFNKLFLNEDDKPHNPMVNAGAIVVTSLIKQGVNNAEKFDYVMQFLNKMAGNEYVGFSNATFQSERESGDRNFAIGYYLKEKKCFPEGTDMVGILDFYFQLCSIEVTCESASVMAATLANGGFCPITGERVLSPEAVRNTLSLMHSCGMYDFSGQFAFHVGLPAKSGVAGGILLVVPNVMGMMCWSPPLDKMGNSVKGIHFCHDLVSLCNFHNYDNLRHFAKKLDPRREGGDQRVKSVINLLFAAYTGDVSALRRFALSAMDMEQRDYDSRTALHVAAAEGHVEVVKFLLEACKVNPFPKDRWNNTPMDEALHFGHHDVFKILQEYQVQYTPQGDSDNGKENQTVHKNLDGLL
# Experiment: qHTS for Inhibitors of Glutaminase (GLS)
# Settings: GLS enzymatic activity, qHTS titration; series mostly up to 45.5 µM; activity change, negative = inhibition: at the top concentration
# Procedure, shortened: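 Coupled fluorescence readout: glutamate oxidase/HRP/Amplex Red detect glutamate formed by hKGA from L-glutamine (1 mM solution added). Buffer 45 mM KH2PO4 pH 8.2, 0.02% Tween-20; reads at t0 and 30 min RT.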
# % is scaled to controls: 0 for no effect and ±100 for the full control effect; potency is read from the fitted curve at half-maximal effect.
Structure (SMILES),"activity change, negative = inhibition",Potency
COc1ccc(/C(O)=C2/C(=O)C(=O)N(CCCN(C)C)C2c2ccccc2)cc1OC (stereo not given),-4.13% (inactive),–
C=C1C(=CC=C2CCC[C@]3(C)[C@@H]([C@H](C)C=C[C@H](C)C(C)C)CC[C@@H]23)C[C@@H](O)C[C@@H]1O,-1.61% (inactive),–
CC(NC(=O)CCc1cn(Cc2ccccc2Cl)c2ccccc12)c1ccccc1 (stereo not given),-0.697% (inactive),–
CCC(C)Nc1oc(-c2ccc(COc3ccc(Cl)cc3)o2)nc1C#N (stereo not given),11.6% (inactive),–
COc1cc([C@@H]2c3cc4c(cc3[C@@H](O[C@@H]3O[C@@H]5CO[C@@H](C)O[C@H]5[C@H](O)[C@H]3O)[C@H]3COC(=O)[C@H]23)OCO4)cc(OC)c1OP(=O)(O)O,-14.1% (inactive),–
COc1ccc(C2=NOC3(CC(=O)N(c4ccc(Cl)cc4)C3=O)C2)c(OC)c1 (stereo not given),0.557% (inactive),–
NNc1nnc(Cc2ccncc2)c2ccccc12,-2.67% (inactive),–
COc1cc(Cl)c(C)cc1Nc1nnc(-n2nc(C)cc2C)c2ccccc12,-3.1% (inactive),–
COc1cc(/C=C2/SC(=S)N(Cc3ccccc3)C2=O)cc(OC)c1O,–,20 µM (active)
Cc1c(O)cc2c(c1C)O[C@](C)(CCC[C@H](C)CCC[C@H](C)CCCC(C)C)CC2,1.97% (inactive),–
NC(=O)C(=O)N/N=C/c1ccc([N+](=O)[O-])o1,-7.32% (inactive),–
O=C(OCc1ccccc1)c1ccc(O)cc1,16.9% (inactive),–
CCOc1ccc(N(CC)C(=O)c2cc3c(=O)oc4ccccc4c3s2)cc1,2.89% (inactive),–
CCC[C@H]1C(=O)N2C(N(C)C)=Nc3ccc(C)cc3N2C1=O,-12.6% [at 20 µM] (inactive),–
CC(C)(C)c1ccc(S(=O)(=O)N2CCN(C(=O)c3cc(-c4ccc(Br)cc4)n[nH]3)CC2)cc1,1.4% (inactive),–
Cc1cc2nc(NC(=O)c3ccc(S(=O)(=O)N4CCOCC4)cc3)sc2cc1C,-6.57% (inactive),–
Cc1ccc(Cl)cc1N1CCN(C(=O)CN2C(=O)COc3ccc(S(=O)(=O)N4CCOCC4)cc32)CC1,-5.14% (inactive),–
CCOc1ccc(-n2c(O)c(/C=N/Nc3nc(C)cc(C)n3)c3ccccc3c2=O)cc1,–,11.2 µM (active)
COc1cc(C[C@H]2NCCc3cc(O)c(O)cc32)cc(OC)c1OC,20% (inactive),–
O=S(=O)(N1CCCCC1)N1CCNCC1,–,15.8 µM (active)

Structure (SMILES),"activity change, negative = inhibition",Potency
CCOC(=O)c1sc(NC(=O)/C=C/c2ccc(C(C)C)cc2)c(C(=O)OCC)c1C,-11.1% (inactive),–
CC(=O)OC[C@H]1O[C@@H](O[C@H]2[C@H](O)[C@@H](OC(=O)c3ccccc3C(=O)O)[C@H](O)O[C@@H]2COC(C)=O)[C@H](O)[C@@H](OC(=O)c2ccccc2C(=O)O)[C@@H]1O,-14.9% (inactive),–
O=C(CC1Oc2ccccc2NC1=O)NCc1ccc(F)cc1 (stereo not given),-0.884% (inactive),–
CCN(CC)C(=O)CSc1nc2ccsc2c(=O)n1Cc1ccccc1Cl,-27.1% (inactive),–
Cc1cccc(NC(=O)CSc2nc(-c3ccco3)cc(C(F)(F)F)n2)c1C,8.96% (inactive),–
C/C=C1\C2C=C(C)CC1(N)c1ccc(=O)[nH]c1C2 (stereo not given),-5.74% (inactive),–
CCOC(=O)Nc1ccc2c(c1)N(C(=O)CCCl)c1ccccc1[S@]2=O,-1.48% (inactive),–
COC(=O)CCCCC1=CCC2C(=O)C=C(O)C2C1 (stereo not given),–,12.6 µM (active)
N#C/C(=C\c1cccc(F)c1)c1nc(-c2cc3c(ccc4ccccc43)oc2=O)cs1,9.66% (inactive),–
O=C(Nc1ccccc1Cl)/C(Cl)=C(\Cl)S(=O)c1ccccc1 (stereo not given),–,1.78 µM (active)
CCCOc1ccc(/C(O)=C2/C(=O)C(=O)N(CCN(C)C)C2c2ccc(OC)c(OC)c2)cc1 (stereo not given),9.91% (inactive),–
CCOc1cc2[nH]c(=S)n(Cc3ccc(C(=O)N4CCN(C)CC4)cc3)c(=O)c2cc1OCC,4.65% (inactive),–
CCCCC(=O)OCC(=O)[C@H]1[C@H](C)C[C@@H]2[C@@H]3C[C@@H](F)C4=CC(=O)C=C[C@]4(C)[C@@]3(F)[C@@H](O)C[C@@]21C,-8.67% (inactive),–
Cc1ccc(CSc2nc3ccsc3c(=O)n2CCC(C)C)cc1,6.64% (inactive),–
COc1cccc(CC(=O)N2CCCC(CCC(=O)N3CCN(c4ccccn4)CC3)C2)c1 (stereo not given),-4.22% (inactive),–
COc1ccc(CCC(=O)NCCc2csc(-c3ccc(Cl)cc3)n2)cc1,2.21% (inactive),–
COc1ccc(C2(C#N)CCC(C(=O)O)CC2)cc1OC1CCCC1 (stereo not given),86.3% (inactive),–
O=C(O)CCCCC(=O)O,-1.94% (inactive),–
COc1ccc(N2CCN(S(=O)(=O)CCNC(=O)C(c3ccccc3)c3ccccc3)CC2)cc1,6.36% (inactive),–
COc1ccccc1Cn1c(=S)[nH]c2cc(C(=O)N3CCN(C)CC3)ccc2c1=O,–,12.6 µM (active)
